Source: PubChem BioAssay (NCATS)
Values joined by “and” are separate entries in the source; they are usually repeats but may differ in a detail not shown here. Equal entries are not always repeated. Records with an inconclusive call do not appear. Active and inactive are the calls of the source. Unless noted, calls come from the whole dose curve; as a rule, active = well fitted curve in the direction sought with a large enough effect; inconclusive = small, poorly fitted or top-dose-only effect, or another doubt; inactive = no such curve, though single readings can be large; an effect the other way counts as inactive or inconclusive.

Columns and labels:
[1] = qHTS Assay for Lipid Storage Modulators (AID 1519; calls by dose curve; for activity change, negative = inhibition: % is set by controls: 0 for no effect and ±100 for the full control effect); conditions: Drosophila S3 cells, BODIPY lipid droplet/cell ratio, laser cytometry, cells loaded with oleic acid
Outline: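 Cells seeded at 5,000 per well were treated with compounds over a concentration series and loaded with oleic acid (400 uM, as added). Lipid droplet fluorescence (488 nm excitation, 500-530 nm channel) was read by laser-scanning cytometry and normalized to 20 uM Triacsin C.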

[2] = biological target: DNA repair nuclease/redox regulator APEX1 (Homo sapiens) (UniProt P27695); experiment: qHTS Validation Assay for Inhibitors of the Human Apurinic/apyrimidinic Endonuclease 1 (APE1) (AID 1705;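 note: TAMRA fluorescence gain over two minutes as APE1 cuts a quenched THF abasic duplex; % is set by controls: 0 for no effect and ±100 for the full control effect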); conditions: purified APE1 endonuclease activity, fluorescence, titration; series mostly up to 57.1 µM
Outline: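 Fluorogenic double-stranded THF abasic-site substrate (5'-TAMRA/3'-BHQ-2), 50 nM final. Enzyme preincubated with compound 15 min at room temperature, then substrate added. Kinetic fluorescence (ex 525/em 598 nm) read three times at 60 s intervals; activity taken as third-minus-first read difference.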

[3] = Counterscreen for APE1 Inhibitors: Fluorescent Dye Displacement Validation Assay (AID 1707); conditions: fluorescent dye displacement from DNA; series mostly up to 57.1 µM;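 note: plate controls were ThO with dsDNA and no compound for no effect and ThO without dsDNA for full effect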
Outline: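 Counterscreen flags promiscuous DNA binders: compounds displacing ThO from duplex DNA (abasic THF site, 50 nM) reduce 540 nm emission (480 nm excitation). ThO 250 nM final; Tris-HCl pH 7.5 with NaCl, MgCl2 and Tween-20.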

[4] = qHTS for differential inhibitors of proliferation of Plasmodium falciparum line D10 (AID 1877); conditions: series mostly up to 28.7 µM;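 note: parasites grown with compound for 72 h before DNA staining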; note: potency is the fitted concentration of half-maximal effect;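 for activity change, negative = inhibition: plate controls were vehicle wells for no effect and reference inhibitor wells for full effect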
[5] = qHTS for differential inhibitors of proliferation of Plasmodium falciparum line Dd2 (AID 1882); conditions: Potency: Plasmodium falciparum Dd2 proliferation inhibition; series mostly up to 28.7 µM; note: nearly all actives have a fitted effect of over 65% in size; note: potency is the fitted concentration of half-maximal effect;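 for activity change, negative = inhibition: compound exposure of 72 h on infected erythrocytes; plate controls were DMSO vehicle for no effect and 0.29 µM artemisinin for full effect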
Outline: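 RBC culture, 0.3% parasitemia / 2.5% Hct final; cpd added by pin tool in DMSO; 72 h, 37 C, 5% CO2; lysis buffer + SYBR Green I, o/n RT dark; FI 485/535; norm. to artemisinin 0.29 uM and DMSO.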

[6] = biological target: Endonuclease 4 (Escherichia coli (strain K12)) (UniProt P0A6C1); experiment: Counterscreen for APE1 Inhibitors: qHTS Validation Assay for Inhibitors of Endonuclease IV (AID 1708); note: % is set by controls: 0 for no effect and ±100 for the full control effect; conditions: E. coli endonuclease IV, DNA cleavage fluorescence; series mostly up to 57.1 µM
Outline: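 The reaction buffer contained 50 mM Tris-HCl pH 7.5, 50 mM NaCl, 2 mM MgCl2, 1 mM DTT and 0.01% Tween-20. Incision of a 50 nM fluorophore/quencher THF substrate by 2 nM enzyme was measured kinetically.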

[7] = qHTS for differential inhibitors of proliferation of Plasmodium falciparum line 7G8 (AID 1815); conditions: Plasmodium falciparum 7G8 proliferation inhibition; series mostly up to 28.7 µM;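 note: parasite growth measured after three days of incubation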; note: potency is the fitted concentration of half-maximal effect;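 for activity change, negative = inhibition: plate controls were vehicle wells for no effect and reference inhibitor wells for full effect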
[8] = qHTS for differential inhibitors of proliferation of Plasmodium falciparum line GB4 (AID 1816); conditions: Potency: Plasmodium falciparum GB4 proliferation inhibition; series mostly up to 28.7 µM;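 note: parasite growth measured after 72 h incubation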; note: potency is the fitted concentration of half-maximal effect;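 for activity change, negative = inhibition: 0% = vehicle DMSO and -100% = reference inhibitor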
[9] = qHTS for differential inhibitors of proliferation of Plasmodium falciparum line 3D7 (AID 1876); note: potency is the fitted concentration of half-maximal effect; conditions: P. falciparum 3D7 proliferation inhibition; series mostly up to 28.7 µM
[10] = qHTS for differential inhibitors of proliferation of Plasmodium falciparum line W2 (AID 1883); conditions: Potency: Plasmodium falciparum W2 proliferation inhibition; series mostly up to 28.7 µM;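 note: parasites grown with compound for 72 h before lysis and staining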; note: potency is the fitted concentration of half-maximal effect;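 for activity change, negative = inhibition: 0% = vehicle wells and -100% = control inhibitor wells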
[11] = measured here: cell count channel max response
[12] = measured here: lipid channel max response

Chain of DNA repair nuclease/redox regulator APEX1 (Homo sapiens) (P27695 whole entry, looked up): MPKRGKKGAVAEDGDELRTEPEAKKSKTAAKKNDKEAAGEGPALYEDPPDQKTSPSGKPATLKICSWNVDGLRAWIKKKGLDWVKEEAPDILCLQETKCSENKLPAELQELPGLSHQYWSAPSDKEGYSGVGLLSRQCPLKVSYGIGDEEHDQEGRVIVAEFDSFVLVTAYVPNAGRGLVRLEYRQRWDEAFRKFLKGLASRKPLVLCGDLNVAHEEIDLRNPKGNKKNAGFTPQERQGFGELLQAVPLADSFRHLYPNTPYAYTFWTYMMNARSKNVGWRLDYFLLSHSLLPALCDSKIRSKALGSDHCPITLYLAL

Structure (SMILES) | activity change, negative = inhibition ([1]; at 25.7 µM (top of the series)) | activity change, negative = inhibition ([1]; at 57.5 µM (top of the series)) | max response [1, 11] | max response [1, 12] | Potency [2] | outcome [3] | Potency [4] | Potency [5] | Potency [6] | Potency [7] | Potency [8] | Potency [9] | Potency [10]
CCn1nc(C(=O)O)c(=O)c2cc3c(cc21)OCO3 | 1.1% (inactive) | 13.5% (inactive) | -2.39% and 18.6% | 0.268% and 42.8% | inactive | inactive |  |  |  |  |  |  | 
CC(C)(Oc1ccc(CCNC(=O)c2ccc(Cl)cc2)cc1)C(=O)O | -0.881% (inactive) |  | -0.576% | -0.58% |  |  |  |  |  |  |  |  | 
CCCOc1ccccc1-c1nc2n[nH]nc2c(=O)[nH]1 | -0.67% (inactive) | 9.88% (inactive) and -1.66% (inactive) | 4.38% and 27.6% and 39.3% | 5.08% and 45.2% and 35.5% | inactive | inactive | inactive | inactive |  |  |  |  | 
CCCCCCCC/C=C\CCCCCCCC(=O)NCc1ccc(O)c(OC)c1 |  | -24.2% (inactive) | 15.7% | -12.6% |  |  |  |  |  |  |  |  | 
CN1CCN(C2=Nc3ccccc3Oc3ccc(Cl)cc32)CC1 | -4.84% (inactive) | 10% (inactive) and 2.23% (inactive) | 14.9% and 0.863% and -23% | 7.38% and 8.12% and -19.5% | inactive | inactive | 11.2 µM (active) |  | inactive | 7.08 µM (active) | 11.2 µM (active) | 12.6 µM (active) | 5.01 µM (active)
O=C(CCNNC(=O)c1ccncc1)NCc1ccccc1 | -0.0465% (inactive) | 1.21% (inactive) | -2.07% and 1.8% | 0.496% and 1.66% | inactive | inactive |  | inactive |  |  |  |  | 
CCN(CC)CCNC(=O)c1cc(S(C)(=O)=O)ccc1OC | -2.02% (inactive) | 7.41% (inactive) and 1.69% (inactive) | -4.82% and 19.9% and -18.4% | -8.3% and 33.5% and -17.4% | inactive | inactive | inactive | inactive |  | inactive | inactive | inactive | inactive
Nc1nc(N)c2nc(-c3ccccc3)c(N)nc2n1 | -0.107% (inactive) | -0.933% (inactive) | -4.41% and -12.1% | -2.65% and -13.5% |  | inactive | 2.51 µM (active) | inactive |  |  | 0.891 µM (active) | 2 µM (active) | 15.8 µM (active)
Cc1ccc(/C(=C\CN2CCCC2)c2ccccn2)cc1 |  | 3.64% (inactive) and 0.151% (inactive) | 7.98% and 15.3% | 14.1% and 15.5% | inactive | inactive |  |  |  |  |  |  | 
CCCCNC(=O)NS(=O)(=O)c1ccc(C)cc1 | 0.284% (inactive) | 5.43% (inactive) and -0.0777% (inactive) | -2.87% and 13.1% and 19.7% | -2.83% and 21.8% and 21.4% | inactive | inactive | inactive | inactive | inactive |  | inactive | inactive | inactive
CCCCNc1c(C(=O)OCC)c(C)nc2c1cnn2CC | -0.42% (inactive) | -16.8% (inactive) | -19.5% and -31.7% | -18.5% and -43.9% | inactive | inactive | 14.1 µM (active) |  | inactive | 7.94 µM (active) | 12.6 µM (active) | 12.6 µM (active) | 11.2 µM (active)
CCCC(C(=O)OCCN(CC)CC)(c1ccccc1)c1ccccc1 | -1.67% (inactive) | -2.92% (inactive) and 2.44% (inactive) | -3.68% and -8.12% and 19.2% | -5.52% and -10.9% and 21.5% | inactive |  | 3.16 µM (active) | 7.08 µM (active) | inactive | 1.78 µM (active) | 3.16 µM (active) | 2.24 µM (active) | 1.78 µM (active)
CN/C(=C\[N+](=O)[O-])NCCSCc1ccc(CN(C)C)o1 | -0.0815% (inactive) | 4.77% (inactive) and 9.42% (inactive) | 4.03% and -18.5% and 18.2% | 2.82% and -19.9% and 33.3% | inactive | inactive |  |  |  |  |  |  | 
CN(C)CCOC(=O)COc1ccc(Cl)cc1 | 0.143% (inactive) | 11.6% (inactive) and 1.09% (inactive) | 1.9% and 22.5% and -10.8% | 1.25% and 39.9% and -9.35% | inactive |  |  | inactive |  | inactive |  | inactive | inactive
CC(C)NNC(=O)c1ccncc1 | -0.171% (inactive) | 6.45% (inactive) and -0.103% (inactive) | 4.18% and 16.8% and -20.6% | 1.65% and 27.2% and -21.8% | inactive | inactive | inactive | inactive |  | inactive | inactive | inactive | inactive
CCN(CC)CC(=O)Nc1c(C)cccc1C | 0.593% (inactive) | 2.9% (inactive) | -1.17% and 18.4% | 2.13% and 21.4% | inactive | inactive | inactive | inactive |  | inactive |  | inactive | 14.1 µM (active)
Cc1ccc(S(=O)(=O)NC(=O)NN2CCCCCC2)cc1 | 0.497% (inactive) | 9.8% (inactive) | 0.635% and 17.7% | 2.19% and 33.1% | inactive |  | inactive | inactive |  | inactive | inactive | inactive | inactive
CCCCNc1ccc(C(=O)OCCN(C)C)cc1 | 3.23% (inactive) | 14.3% (inactive) | -0.19% and 24.9% | 3.57% and 43.3% | inactive | inactive |  | inactive |  | inactive |  |  | inactive
